# Measured values from the supplement of paper PMC9135407.
# Several values for one entry are separate records, joined by “and”; a condition that tells them apart may be missing. Equal entries are not always repeated. Structures can show the parent of a compound that is named as a salt. In all, about 5,800 compounds went through this assay and about 620 (11%) showed activity. The sample as a whole holds a higher share of actives than the screen did. Unmarked numbers belong to inactive results.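 Rule for the calls: active = score above a cut-off or among the top three wells of a plate; in these data no inactive exceeds 0.85.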
# Tested on: primary human hepatic stellate cells (donor 1)
# Assay: scaled lipid accumulation score (0 = DMSO-like, 1 = nortriptyline-like); higher = stronger HSC inactivation (lipid re-accumulation), active = hit call of the paper
# Conditions: 48 h
# [1] = library stock concentration: 3.33 mM
# [2] = library stock concentration: 10 mM
# [3] = library stock concentration: 1 mM
# [4] = library stock concentration: 400 uM
# [5] = library stock concentration: 2 mM
# [6] = library stock concentration: 80 uM
smiles,measurement,setting,value
CCC[C@H](NC(=O)[C@@H]1[C@H]2CCC[C@H]2CN1C(=O)[C@@H](NC(=O)[C@@H](NC(=O)c1cnccn1)C1CCCCC1)C(C)(C)C)C(=O)C(=O)NC1CC1 [Telaprevir (VX-950)],scaled lipid accumulation score,[1],≤ 0
same,scaled lipid accumulation score,[2],≤ 0
CCCCCCCCCCCCCCCCOC[C@H](COP(=O)([O-])OCC[N+](C)(C)C)OC(=O)NC [Methylcarbamyl PAF C-16],scaled lipid accumulation score,[3],≤ 0
O=C(O)CCC/C=C\C[C@H]1[C@@H](/C=C/[C@@H](O)CCc2ccccc2)[C@H](O)C[C@@H]1O [8-iso-17-phenyl trinor Prostaglandin F2.alpha.],scaled lipid accumulation score,[3],≤ 0
O=C1CC2(CCCC2)CC(=O)N1CCCCNCC1COc2ccccc2O1 (stereo not given),scaled lipid accumulation score,[2],0.376
Cl.O=C(NCCCN1CCCCCC1)C(c1ccccc1)C1CCCCC1 (stereo not given),scaled lipid accumulation score,[2],0.897 (active)
CCN(CC)CCOC(=O)C(c1ccccc1)C1CCCCC1 (stereo not given) [Drofenine hydrochloride],scaled lipid accumulation score,,0.317
same,scaled lipid accumulation score,[2],0.335
CNC(C)C(=O)NC(C(=O)N1CCCC1C(=O)NC(C(=O)NCCCCCCNC(=O)C(NC(=O)C1CCCN1C(=O)C(NC(=O)C(C)NC)C1CCCCC1)C(c1ccccc1)c1ccccc1)C(c1ccccc1)c1ccccc1)C1CCCCC1 (stereo not given),scaled lipid accumulation score,[1],0.26
same,scaled lipid accumulation score,[2],0.061
CN1CC(O)C(O)C(O)C1CO (stereo not given) [N-Methyl-1-deoxynojirimycin],scaled lipid accumulation score,[2],≤ -0.07
Cc1[nH]nc2ccc(-c3cncc(OC[C@@H](N)Cc4ccccc4)c3)cc12,scaled lipid accumulation score,[2],0.795
Cc1n[nH]c2ccc(-c3cncc(OC[C@@H](N)Cc4ccccc4)c3)cc12,scaled lipid accumulation score,[1],1.24 (active)
O=c1cnn([C@@H]2O[C@H](CO)[C@@H](O)[C@H]2O)c(=O)[nH]1,scaled lipid accumulation score,[2],≤ 0
CNCCC(Oc1ccc(C(F)(F)F)cc1)c1ccccc1.Cl (stereo not given) [Fluoxetine],scaled lipid accumulation score,library stock concentration: 5.8 mM,0.96 (active)
CNCCC(Oc1ccc(C(F)(F)F)cc1)c1ccccc1.Cl (stereo not given),scaled lipid accumulation score,[2],0.914 (active)
CNCCC(Oc1ccc(C(F)(F)F)cc1)c1ccccc1.Cl (stereo not given) [Fluoxetine hydrochloride] [listing 1 of 2 here],scaled lipid accumulation score,[2],1.57 (active)
CNCCC(Oc1ccc(C(F)(F)F)cc1)c1ccccc1.Cl (stereo not given) [Fluoxetine HCl],scaled lipid accumulation score,[1],0.709 (active)
same,scaled lipid accumulation score,[2],1.02 (active)
CCCCCCCCCCCCCCCC(=O)N[C@H](C)CO [R-Palmitoyl-(1-methyl) Ethanolamide],scaled lipid accumulation score,[3],0.031
CCCCC[C@H](O)/C=C/[C@H]1[C@@H](O)CC(=O)[C@@H]1CCCCCCC(=O)O [11.beta.-Prostaglandin E1],scaled lipid accumulation score,[3],≤ 0
COc1ccnc2[nH]cc(C(=O)C(=O)N3CCN(C(=O)c4ccccc4)C[C@H]3C)c12,scaled lipid accumulation score,[1],≤ 0
same,scaled lipid accumulation score,[2],0.019
O=C(O)c1ccc(N2C(=O)C(=Cc3ccc(-c4ccc([N+](=O)[O-])cc4)o3)C=C2c2ccccc2)cc1,scaled lipid accumulation score,[1],0.129
same,scaled lipid accumulation score,[2],0.284
Cc1nc(N)ncc1-c1nc(N2CCOCC2)c2sc(C(C)(C)O)cc2n1,scaled lipid accumulation score,[4],0.092
same,scaled lipid accumulation score,[5],≤ -0.005
same,scaled lipid accumulation score,[2],≤ -0.005
O=C(CCCCc1ccccc1)C(F)(F)C(F)(F)F,scaled lipid accumulation score,[3],≤ 0
CC1CC(OC(=O)C(O)c2ccccc2)CC(C)(C)C1 (stereo not given),scaled lipid accumulation score,[2],0.065
CC1CC(OC(=O)C(O)c2ccccc2)CC(C)(C)C1 (stereo not given) [Cyclandelate],scaled lipid accumulation score,[1],≤ 0
same,scaled lipid accumulation score,[2],0.196
COc1cc2c(cc1OC)-c1[nH]nc(Nc3cccc(F)c3)c1C2,scaled lipid accumulation score,[6],≤ -0.001
same,scaled lipid accumulation score,[4],≤ -0.001
same,scaled lipid accumulation score,[3],≤ 0
same,scaled lipid accumulation score,[5],0.073
same,scaled lipid accumulation score,[2],0.232
COc1cc2c(cc1OC)-c1[nH]nc(Nc3cccc(F)c3)c1C2 [PDGF Receptor Tyrosine Kinase Inhibitor IV],scaled lipid accumulation score,[1],0.044
O[C@H]1[C@H](O)[C@@H](O)[C@@H]2O[C@@H]2[C@@H]1O (racemic) [Conduritol b epoxide],scaled lipid accumulation score,library stock concentration: 12.3 mM,≤ 0
Cc1cc(O)c(C=O)c2c1C(=O)Oc1c(C)c(O)c3c(c1O2)C(O)OC3=O (stereo not given) [Norstictic acid],scaled lipid accumulation score,[2],≤ 0
CNCC[C@H](Oc1ccc(C(F)(F)F)cc1)c1ccccc1 [S-(+)-Fluoxetine hydrochloride],scaled lipid accumulation score,[2],0.403
CN(CC[C@@H](Oc1ccc(C(F)(F)F)cc1)c1ccccc1)CC(=O)[O-].[Li+],scaled lipid accumulation score,[2],0.149
CNCCC(Oc1ccc(C(F)(F)F)cc1)c1ccccc1.Cl (stereo not given) [Fluoxetine hydrochloride] [listing 2 of 2 here],scaled lipid accumulation score,,1.05 (active)
CN(CC[C@@H](Oc1ccc(-c2ccccc2)cc1)c1ccc(F)cc1)CC(=O)O [ALX 5407 hydrochloride],scaled lipid accumulation score,[2],≤ -0.006
CNCCC(Oc1ccc(C(F)(F)F)cc1)c1ccccc1 (stereo not given) [Fluoxetine hydrochloride],scaled lipid accumulation score,[2],0.09
CNCCC(Oc1ccc(C(F)(F)F)cc1)c1ccccc1 (stereo not given) [Fluoxetine],scaled lipid accumulation score,[2],0.637
O=C(NCc1ccncc1)C12CC3CC(C1)CC(c1ccc(Cl)cc1)(C3)C2,scaled lipid accumulation score,library stock concentration: 13.1 mM,0.27
C[C@H](N[C@@H](CCc1ccccc1)C(=O)O)C(=O)N1Cc2ccccc2C[C@H]1C(=O)O,scaled lipid accumulation score,[2],≤ 0
O=C1Nc2ccc(Cl)cc2/C1=C/c1cc(Cl)c(O)c(Cl)c1,scaled lipid accumulation score,[6],≤ -0.001
same,scaled lipid accumulation score,[4],≤ -0.001
same,scaled lipid accumulation score,[5],≤ -0.001
same,scaled lipid accumulation score,[2],≤ -0.001
CN1CCN(C(=O)c2cc3cc(Cl)ccc3[nH]2)CC1,scaled lipid accumulation score,[1],0.053
same,scaled lipid accumulation score,[2],0.452
Cc1[nH]c(/C=C2\C(=O)Nc3ccc(S(=O)(=O)Cc4c(Cl)cccc4Cl)cc32)c(C)c1C(=O)N1CCC[C@@H]1CN1CCCC1 [listing 1 of 2 here],scaled lipid accumulation score,[6],1.15 (active)
same,scaled lipid accumulation score,[4],1.16 (active)
same,scaled lipid accumulation score,[5],1.16 (active)
Cc1[nH]c(C=C2C(=O)Nc3ccc(S(=O)(=O)N(C)c4cccc(Cl)c4)cc32)c(C)c1C(=O)N1CCN(C)CC1,scaled lipid accumulation score,[1],1.39 (active)
same,scaled lipid accumulation score,[2],1.27 (active)
Cc1[nH]c(/C=C2/C(=O)Nc3ccc(S(=O)(=O)N(C)c4cccc(Cl)c4)cc32)c(C)c1C(=O)N1CCN(C)CC1,scaled lipid accumulation score,[5],0.927 (active)
same,scaled lipid accumulation score,[2],1.14 (active)
Cc1[nH]c(/C=C2\C(=O)Nc3ccc(S(=O)(=O)N(C)c4cccc(Cl)c4)cc32)c(C)c1C(=O)N1CCN(C)CC1 [Met Kinase Inhibitor],scaled lipid accumulation score,[1],1.38 (active)
"O=C1Nc2ccc(Cl)cc2/C1=C/c1cc(Cl)c(O)c(Cl)c1 [PKR Inhibitor, Negative Control]",scaled lipid accumulation score,[1],≤ 0
Cc1[nH]c(/C=C2\C(=O)Nc3ccc(S(=O)(=O)Cc4c(Cl)cccc4Cl)cc32)c(C)c1C(=O)N1CCC[C@@H]1CN1CCCC1 [listing 2 of 2 here],scaled lipid accumulation score,[1],0.429
same,scaled lipid accumulation score,[2],0.553 and 0.41 and 0.638
Cc1[nH]c(/C=C2\C(=O)Nc3ccc(S(=O)(=O)N(C)c4cccc(Cl)c4)cc32)c(C)c1C(=O)N1CCN(C)CC1,scaled lipid accumulation score,[6],0.129
same,scaled lipid accumulation score,[4],0.261
CN1CCCN(C(=O)c2cccc(-c3ccc(/C=C4/C(=O)Nc5ccc(Cl)cc54)o3)c2)CC1,scaled lipid accumulation score,[1],0.657
same,scaled lipid accumulation score,[2],≤ -0.001
COC(=O)C[C@H](NC(=O)[C@H](C)NC(=O)[C@@H](NC(=O)OCc1ccccc1)C(C)C)C(=O)CF,scaled lipid accumulation score,library stock concentration: 10.7 mM,≤ -0.012
CC(=O)N[C@@H](CCC(N)=O)C(=O)O,scaled lipid accumulation score,[2],≤ 0
N#CC(c1ccnc(NCCc2cccnc2)n1)c1nc2ccccc2s1 (stereo not given),scaled lipid accumulation score,[6],≤ 0
same,scaled lipid accumulation score,[4],≤ 0
same,scaled lipid accumulation score,[5],0.058
same,scaled lipid accumulation score,[2],0.62
N#CC(c1ccnc(NCCc2cccnc2)n1)c1nc2ccccc2s1 (stereo not given) [JNK Inhibitor V],scaled lipid accumulation score,[1],0.329
CC(=O)NCCCCCCNC(C)=O,scaled lipid accumulation score,[2],≤ 0
COc1cc2c(cc1O)[C@@H](Cc1ccc(O)cc1)[N+](C)(C)CC2 [Magnocurarine iodide],scaled lipid accumulation score,[2],0.116
CCOCC(O)COc1ccc(NC(=O)CC[S+](C)C)cc1 (stereo not given) [Suplatast Tosylate],scaled lipid accumulation score,[1],≤ 0
same,scaled lipid accumulation score,[2],≤ 0
CCOCC(O)COc1ccc(NC(=O)CC[S+](C)C)cc1 (stereo not given) [Suplatast tosylate],scaled lipid accumulation score,[2],≤ -0.001
NC1=NCC2c3ccccc3Cc3ccccc3N12 (stereo not given) [Epinastine hydrochloride],scaled lipid accumulation score,[2],0.592
NC1=NCC2c3ccccc3Cc3ccccc3N12 (stereo not given) [Epinastine HCl],scaled lipid accumulation score,[1],≤ 0
same,scaled lipid accumulation score,[2],0.038
CCOC(=O)C(Cc1ccc(O)cc1)NC(C)=O (stereo not given) [Acetyl tyrosine ethyl ester],scaled lipid accumulation score,[2],≤ 0
CCCCC/C=C/C/C=C/CCCCCCCC(=O)O [Linoelaidic Acid],scaled lipid accumulation score,[3],0.006
C[C@]12CC[C@H](O)CC1=CC[C@@H]1[C@@H]2CC[C@]2(C)C(n3cnc4ccccc43)=CC[C@@H]12 [Galeterone],scaled lipid accumulation score,[1],0.137
C[C@]12CC[C@H](O)CC1=CCC1C2CC[C@]2(C)C(n3cnc4ccccc43)=CCC12 (stereo not given in full) [Galeterone],scaled lipid accumulation score,[2],1.27 (active)
CC(=O)[C@H]1CC[C@H]2[C@@H]3CC=C4C[C@@H](O)CC[C@]4(C)[C@H]3CC[C@]12C [Pregnenolone],scaled lipid accumulation score,,0.084
same,scaled lipid accumulation score,[1],≤ 0
same,scaled lipid accumulation score,library stock concentration: 6.3 mM,≤ 0
same,scaled lipid accumulation score,[2],≤ 0
N[C@@H](Cc1ccc(O)c([N+](=O)[O-])c1)C(=O)O [Nitrotyrosine],scaled lipid accumulation score,[3],0.016
CC(C)NCCCn1c(Sc2cc3c(cc2I)OCO3)nc2c(N)ncnc21 [listing 1 of 2 here],scaled lipid accumulation score,[1],0.728
CC(C)NCCCn1c(Sc2cc3c(cc2I)OCO3)nc2c(N)ncnc21 [listing 2 of 2 here],scaled lipid accumulation score,[2],0.881 (active)
